Reference: PubChem BioAssay AID1326 (NMMLSC, 2008)
Among all 190,000 compounds or so, about 130 (0.068%) were called active. The sample holds actives, similar compounds and a random draw of the others, so the mix is not that of the screen. Values without a mark were called inactive. No stated cut-off is given here; in the data, active means inhibition above about 40%; inactive means the rest.

These compounds were tested against ATP-dependent translocase ABCB1 (Homo sapiens) (UniProt P08183) (assay: blockers of ABCB1-mediated dye efflux – cell-based, multiplex, flow cytometry, ABCG2 counter-screen, primary screen (AID 1326;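 further: 0% = vehicle and 100% = reference inhibitor; higher value means more JC-1 retained so stronger ABCB1 efflux block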)). Details: CCRF-Adr cells, JC-1 efflux, at 6.6 µM, active compounds read high.
ATP-dependent translocase ABCB1 (Homo sapiens), sequence (P08183 whole entry, looked up): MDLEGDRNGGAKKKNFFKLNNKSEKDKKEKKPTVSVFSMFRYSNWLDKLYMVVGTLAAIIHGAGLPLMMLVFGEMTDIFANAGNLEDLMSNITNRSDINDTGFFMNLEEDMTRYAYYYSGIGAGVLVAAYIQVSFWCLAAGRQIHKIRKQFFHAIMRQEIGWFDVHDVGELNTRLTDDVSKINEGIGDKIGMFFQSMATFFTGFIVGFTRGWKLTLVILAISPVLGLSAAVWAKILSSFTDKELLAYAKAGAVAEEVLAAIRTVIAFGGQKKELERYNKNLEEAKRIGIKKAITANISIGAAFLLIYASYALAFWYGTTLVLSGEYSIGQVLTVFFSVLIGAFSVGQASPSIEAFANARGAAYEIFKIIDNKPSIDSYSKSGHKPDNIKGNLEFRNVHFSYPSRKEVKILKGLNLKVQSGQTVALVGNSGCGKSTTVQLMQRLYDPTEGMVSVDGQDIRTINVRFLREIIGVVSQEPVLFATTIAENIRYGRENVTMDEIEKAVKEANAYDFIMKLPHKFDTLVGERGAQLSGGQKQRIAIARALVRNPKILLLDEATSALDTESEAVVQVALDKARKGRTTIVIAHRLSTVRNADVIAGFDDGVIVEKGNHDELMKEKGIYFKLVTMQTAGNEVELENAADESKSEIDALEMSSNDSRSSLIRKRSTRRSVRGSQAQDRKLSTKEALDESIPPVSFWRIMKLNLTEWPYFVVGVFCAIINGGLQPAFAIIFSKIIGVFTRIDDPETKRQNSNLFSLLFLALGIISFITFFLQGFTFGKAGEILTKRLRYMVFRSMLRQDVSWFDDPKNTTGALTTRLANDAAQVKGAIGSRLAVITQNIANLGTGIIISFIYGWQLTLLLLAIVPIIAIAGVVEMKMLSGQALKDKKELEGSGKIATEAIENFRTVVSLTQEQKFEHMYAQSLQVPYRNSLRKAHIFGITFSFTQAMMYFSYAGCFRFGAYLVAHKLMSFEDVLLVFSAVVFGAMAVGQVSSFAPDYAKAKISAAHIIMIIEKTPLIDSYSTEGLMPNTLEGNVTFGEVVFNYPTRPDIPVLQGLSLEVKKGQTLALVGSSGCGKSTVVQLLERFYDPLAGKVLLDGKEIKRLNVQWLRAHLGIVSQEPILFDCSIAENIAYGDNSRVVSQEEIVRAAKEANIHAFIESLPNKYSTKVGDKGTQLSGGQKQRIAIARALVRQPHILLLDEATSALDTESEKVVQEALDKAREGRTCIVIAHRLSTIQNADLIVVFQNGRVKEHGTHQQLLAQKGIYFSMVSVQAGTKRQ
For `O=C(O)CC(SCC(=O)Nc1ccc(Br)cc1)C(=O)O` (configuration not stated), the inhibition was -0.05%.
With `COc1ccc(C2OCC3(CO2)SC(=O)NC3=O)cc1OC` (configuration not stated) the inhibition was -0.28%.
Work on `CC[C@H](C)[C@@H](C(=O)N1CCNCC1)n1cc([C@@H](N)Cc2ccc(O)cc2)nn1` yielded an inhibition of 0.31%.
Work on `CCC1SC(CC)C(=O)N(CC(=O)NC2CCCCC2)C1=O` (configuration not stated) yielded an inhibition of 0.07%.
For `Cc1ccc(OCC(O)CN2CCN(CC(O)COc3ccc(C)cc3Cl)CC2)c(Cl)c1` (configuration not stated), the inhibition was 77.3% (active).
`CC1CCCN(CC(O)COc2ccc3c(c2)OCO3)C1` (configuration not stated) showed an inhibition of 0.12%.
Work on `Nc1nc(CC(=O)CSc2ccc(Cl)cc2)nc(Nc2ccc(F)cc2)n1` yielded an inhibition of 0.01%.
Compound `COc1ccccc1N1CCN(/N=C\C(Br)=C\c2ccccc2)CC1` has an inhibition of 0.81%.
With `Cc1ccccc1Nc1scc(-c2ccc(Br)cc2)[n+]1-c1ccccc1C` the inhibition was -2.63%.
In the case of `O=C(NNC(=S)NC(=O)c1cn(-c2ccccc2)nc1-c1ccccc1)c1ccncc1`, the inhibition is reported as -0.12%.
For `CCC(CC)c1nnc(NC(=O)/C=C/c2ccco2)s1`, the inhibition was 0.26%.
For `Cc1ccccc1NC(=O)c1nn(-c2ccc(F)c(F)c2)ccc1=O`, the inhibition was 0.58%.
Compound `O=S(=O)(c1ccc(-c2ccccc2)cc1)N1CCCC1` has an inhibition of 1.29%.
With `Cc1ccccc1CSc1nnc(-c2ccccc2)c(=O)[nH]1` the inhibition was 0.19%.
`COc1ccccc1NC(=O)CCSc1nnc(-c2ccc(O)cc2)o1` was tested, and the inhibition was 0.42%.
`CCCN1CNC(=S)N(CCc2ccccc2)C1` was tested, and the inhibition was 0.53%.
With `COc1ccc(CCNC(=O)CSc2nc3[nH]ncc3c(=O)n2-c2cccc(C(F)(F)F)c2)cc1OC` the inhibition was 0.5%.
`Cc1c(Cl)c([N+](=O)[O-])nn1CC(=O)NCC1CCCO1` (configuration not stated) gave an inhibition of -0.1%.
`CCC(=O)/C(=C(/O)c1ccccc1)c1nc2ccccc2[nH]1` showed an inhibition of 0.14%.
With `NS(=O)(=O)c1cccc(NC(=O)CSc2nc3ccccc3n2-c2ccccc2)c1` the inhibition was -1.23%.
`COc1ccc2c(-c3ccccc3)cc(SCC(=O)N(C)C3CCS(=O)(=O)C3)nc2c1` (configuration not stated) gave an inhibition of 1.15%.
Work on `COc1cc2[nH]c(=O)n(Cc3ccc(C(=O)NC4CCN(Cc5ccccc5)CC4)cc3)c(=O)c2cc1OC` yielded an inhibition of 0%.
With `CN(C)c1nc(N)nc(Cn2nnc(-c3ccc(C(F)(F)F)cc3)n2)n1` the inhibition was -0.39%.
Compound `CC/C(=N\NC(=O)c1ccccc1Cl)c1ccc(Br)s1` has an inhibition of 1.38%.
With `CSc1ccc(/C=N/NC(=O)c2cccc(Cl)c2)cc1` the inhibition was -0.32%.
`Cc1ccccc1-c1n[nH]c(=S)n1C` gave an inhibition of -0.08%.
Compound `N#Cc1cnn2cc(CCN3CCOCC3)c(-c3ccc(F)cc3)nc12` has an inhibition of 1.26%.
For `O=C(O)c1cccc(NC(=O)c2cc(-c3cccc(Cl)c3)nc3ccccc23)c1`, the inhibition was -0.61%.
Work on `CCCCCc1nnc(NC(=O)c2ccc(=O)n(C)n2)s1` yielded an inhibition of 0.44%.
Compound `COc1ccc(CN2CCNC(=O)C2CC(=O)N(C)Cc2ccccn2)cc1OC` (configuration not stated) has an inhibition of 0.3%.
With `COc1cc2[nH]c(=S)n(Cc3ccc(F)cc3)c(=O)c2cc1OC` the inhibition was 0.4%.
`O=C(N/N=C/c1sc(N2CCCCC2)nc1-c1cccs1)c1cccnc1` gave an inhibition of -0.08%.
For `CSc1ccccc1NC(=O)Cc1ccc(Br)cc1`, the inhibition was 1.94%.
`COc1ccc(Cl)cc1NC(=O)[C@@H]1CCCN1C(=O)c1cccs1` gave an inhibition of 1.1%.
With `Cc1ccc(C)c(-n2nnnc2SCC(=O)c2c(N)n(C)c(=O)n(C)c2=O)c1` the inhibition was -0.82%.
`CC1=C(C)CC(C(=O)NC(C)CCc2ccccc2)C(C(=O)O)C1` (configuration not stated) gave an inhibition of 0.3%.
`OC1CSc2nc3ccccc3n2C1` (configuration not stated) showed an inhibition of -0.99%.
In the case of `O=C(CN(C(=O)c1csnn1)c1cccc(F)c1)NCc1ccc(F)cc1`, the inhibition is reported as 1.22%.
For `COc1cc(C(=S)NCc2ccccc2)cc(Br)c1O`, the inhibition was -0.65%.
In the case of `CC(C)(C)OC(=O)N1CCC(NC(=O)c2[nH]cnc2C(=O)N[C@@H](Cc2ccccc2)C(=O)OCc2ccccc2)CC1`, the inhibition is reported as 15.7%.
In the case of `COc1ccc(Cl)cc1NC(=O)C(C)N1CCc2ccccc21` (configuration not stated), the inhibition is reported as 0.39%.
`CC(C)/C=N/NC(=O)c1cc(Br)ccc1O` gave an inhibition of 0.05%.
`CCCCC(=O)Nc1ccc(C(=O)Nc2cc(C(F)(F)F)ccc2Cl)cc1` gave an inhibition of -0.36%.
Work on `COc1cccc(C(O)Cc2nc3ccccc3n2C)c1OC` (configuration not stated) yielded an inhibition of -0.47%.
Compound `CNC(=O)C(=O)N/N=C/c1ccccn1` has an inhibition of -0.01%.
Compound `Nc1ccc(Cl)c(S(=O)(=O)Nc2ccccc2Cl)c1` has an inhibition of 0.19%.
In the case of `Cc1ccc2c(c1)C1CN(C)CCC1N2C(=S)Nc1ccc(Cl)cc1Cl` (configuration not stated), the inhibition is reported as -0.2%.
With `O=C1c2cccc3c([N+](=O)[O-])ccc(c23)C(=O)N1CC1CCCO1` (configuration not stated) the inhibition was 0.98%.
Work on `CN1CCN(C(c2cc3cc4c(cc3[nH]c2=O)OCCO4)c2nnnn2C2CCCC2)CC1` (configuration not stated) yielded an inhibition of 0.88%.
`CCC(C)(C)NC(=O)CN(C(=O)C(=O)Nc1ccc2c(c1)OCCO2)C(C)(C)CC` was tested, and the inhibition was 2.48%.
`C=CCn1c(SCCOc2ccc(OC)cc2)nnc1C(NC(=O)c1ccc(OC)cc1)C(C)C` (configuration not stated) was tested, and the inhibition was 48.2% (active).
`COc1cc(C(=O)NCc2nnc(SCC(=O)Nc3nc4ccc(C)cc4s3)o2)cc(OC)c1OC` was tested, and the inhibition was -2.31%.
